# Source: PubChem (University of Pittsburgh Molecular Library Screening Center)
# The full list was thinned out, with hits kept by preference.
# RT RNaseH block – blocks HIV-1 RNase H cleavage of RNA/DNA duplex; P04585; RT-RNase H RNA/DNA duplex cleavage, fluorescence; inhibition, % at 10 µM; actives 1.9% (n = 65,000); AID 565; in the data active means inhibition above about 50%
# Numbers stand for hits; 0 = inactive.
SMILES,RT RNaseH block
O=C(NC(c1ccccc1)c1ccccc1)C1CCCN(S(=O)(=O)c2cnc[nH]2)C1 (stereo not given),0
Cc1nn(C(=O)c2cccs2)c(C)c1CN1C(=O)c2ccccc2C1=O,64
CCOC(=O)c1ccc(NC(=O)CSc2nnnn2CCCO)cc1,0
CCC(c1nnc(SCC(=O)NCCc2ccc(Cl)cc2Cl)o1)N(C)C (stereo not given),51
N#CC1=C(N)Oc2cc3c(cc2C1c1ccc(Cl)cc1)OCO3 (stereo not given),55
CCOC(=O)c1c(C)n(C)c2ccc(OC(=O)c3ccoc3)cc12,0
Cc1ccccc1N=C1NC(=O)CS1,0
Cc1ccc(SCC(=O)NCCCN2CCOCC2)cc1,0
COc1ccc(Cn2c(C)nc3c(c2=O)c2nc4ccccc4nc2n3Cc2ccco2)cc1,81
CCCCCCn1c(=O)c(C(=O)Nc2ccncc2)c(O)c2ccccc21,69.4
N#Cc1cc2c(=O)n3ccccc3nc2n(Cc2cccnc2)c1=O,0
COc1ccc(N2CCN(Cc3cc(=O)oc4c3ccc3ccccc34)CC2)cc1,54
CCCc1nc(S(=O)(=O)Cc2ccc(Cl)cc2Cl)n[nH]1,0
CCN1C(=O)Cc2cc(S(=O)(=O)N3CCOCC3)ccc21,0
CC1Cc2ccccc2N1C(=O)CSc1nnnn1Cc1ccccc1 (stereo not given),0
COc1ccc(-c2c(=O)n(OCc3ccccn3)c3ccccc3[n+]2[O-])cc1OC,56
O=C1N=C(N2CCOCC2)S/C1=C1\C(=O)N(Cc2ccccc2)c2ccc(Br)cc21,0
Cc1ccc(-c2nnn(CC(=O)N(Cc3ccccc3)C(C(=O)NC3CCCC3)c3ccncc3)n2)o1 (stereo not given),0
CCCCP(=O)(O)CCC(=O)O,0
COc1ccccc1NC(=O)Cn1cnc2c(cnn2-c2ccc(C)c(C)c2)c1=O,0
CCOC(=O)NC(Nc1ccc(S(N)(=O)=O)cc1)(C(=O)OCC)C(F)(F)F (stereo not given),0
CC(=O)c1ccc(N2C(=O)NC3(CCCCC3)C2=O)cc1,0
CCc1c(C(=O)Nc2ccncc2)csc1C,0
COc1ccc(C2SCC(=O)Nc3c2c(=O)[nH]n3C2CCCCCC2)cc1 (stereo not given),0
CC(=O)Nc1nc(-c2ccc(Br)s2)cs1,0
SMILES,RT RNaseH block
Cc1oc2c(O)c(O)ccc2c(=O)c1-c1ccccc1,70
COc1ccccc1CN1CCN(C(CC(C)C)c2nnnn2Cc2cccs2)CC1 (stereo not given),0
CC(C)c1nnc(NC(=O)c2c(O)c3cccc4c3n(c2=O)CC4)s1,0
COc1cccc(-c2cc(C(=O)Nc3cc(C)on3)no2)c1,0
CCCn1c(SCC(=O)c2cc(OC)ccc2OC)nnc1C(C)C,0
Cc1oc2c(O)c(O)ccc2c(=O)c1-c1cnn(-c2ccccc2)c1,0
c1ccc2c(c1)nc(-c1ccncc1)n1nnnc21,0
CCOc1cc(C2CC(=O)NC(SCC)=C2C#N)ccc1O (stereo not given),0
CCC1(C)Cc2c(C#N)c(N)sc(=S)c2CO1 (stereo not given),0
O=S(=O)(NCCc1ccncc1)c1ccc(S(=O)(=O)N2CCCCCC2)cc1,0
O=C(NCc1ccco1)c1cccc(NC(=O)c2ccccc2)c1,0
Cc1cc(OCC(=O)NCCCN2CCOCC2)cc(C)c1Cl,0
COc1ccc(Cc2nn3c(-c4ccccc4Br)nnc3s2)cc1,0
O=C1CC(Sc2nnc(-c3ccccc3O)o2)C(=O)N1c1ccccc1 (stereo not given),55
Cc1ccc(-c2nc3ncccc3o2)cc1NC(=O)Cc1ccc(Cl)cc1,0
NC(=O)c1c(NC(=O)c2cccs2)sc2c1CCCCCC2,57
CCCCn1c(=O)c(C(=O)NCc2ccncc2)c(O)c2ccccc21,0
N#C/C(Cn1c[n+](NC(=O)Nc2ccccc2)cn1)=N/O,0
O=C(Cc1ccccc1)N1CCN(C(=O)c2cccs2)CC1,0
c1coc(-c2nnc3sc(Cc4cccs4)nn23)c1,50
CCCC(=O)Nc1ccc(-c2nc3cc(C)c(C)cc3o2)c(O)c1,58.2
Cc1ccc(CN2C(=O)/C(=C3\SC(N4CCOCC4)=NC3=O)c3cc(Br)ccc32)cc1,0
OCCN1CCN(c2nc(-c3ccccc3)c3cc(Cl)ccc3n2)CC1,0
c1ccc(Cn2nnc3c(N4CCC5(CC4)OCCO5)ncnc32)cc1,0
Cc1nc2ccc(S(=O)(=O)NCC(=O)N3CCC(N4CCCCC4)CC3)cc2s1,0
SMILES,RT RNaseH block
c1cc(CSc2nnc(-c3ccc4c(c3)OCO4)o2)ccn1,0
c1ccc(Cn2c(-c3ccco3)nc3nc4ccccc4nc32)cc1,0
COc1ccc(Nc2ncnc3c2cnn3-c2cccc(C)c2)cc1OC,0
CCOc1ccc2cc(C#N)c(SCC(=O)NC(C)CC)nc2c1 (stereo not given),58
Cn1cnnc1SCC(=O)N1CCC(Cc2ccccc2)CC1,0
CS(=O)(=O)Nc1ccc(N2CCCCC2)c(Cl)c1,0
CCCn1nnnc1SCC(=O)N(C(C)C)C(C)C,64.5
CCOc1ccc(NC(=O)CN(c2cc(C)cc(C)c2)S(=O)(=O)c2c(C)noc2C)cc1,0
O=c1cc(CSc2nnc(-c3cccs3)n2Cc2ccccc2)nc2sc3ccccc3n12,51
CCOc1ccc(N(CC(=O)Nc2ccc(OC)cc2)S(=O)(=O)c2c(C)noc2C)cc1,0
N#Cc1c(N)oc(-c2ccc3c(c2)OCO3)c1-c1ccc2c(c1)OCO2,0
CCOC(=O)c1c(C)[nH]c(C(=O)OCC(=O)N2c3ccccc3CC2C)c1C (stereo not given),0
CC(c1ccccc1)n1cc(C(=O)NCc2ccccn2)nn1 (stereo not given),0
CCOC(=O)CSc1nc2ccc(N3CCOCC3)cc2c(=O)n1Cc1ccc2c(c1)OCO2,0
COC(=O)c1ccc(Nc2ncnc3c2cnn3-c2cccc(C)c2)cc1,60
Cc1onc(-c2ccccc2Cl)c1C(=O)NCc1ccc(S(N)(=O)=O)cc1,0
CCCn1c(=O)c(C(=O)Nc2ccncc2)c(O)c2ccccc21,0
Cc1nc(NC2=NCN(Cc3cccnc3)CN2)nc2c(C)cccc12,0
Cc1ccc(-c2c3c(=O)n(C)c(=O)n(C)c3c3c(C)cc(C)nn23)cc1,0
COc1ccc(N(CC(=O)N2CCCC(C)C2)S(=O)(=O)c2c(C)nn(C)c2C)cc1 (stereo not given),0
O=C(Nc1sc2c(c1C(=O)O)CCC2)c1cccs1,0
Cc1nn(-c2ccccc2)c2sc(C(=O)N3CCCCC3)cc12,0
O=C(CSc1nnc(-c2ccccc2O)o1)Oc1ccc(OCc2ccccc2)cc1,0
Cc1cc2oc(=O)cc(CN3CCCCC3C)c2c(C)c1Cl (stereo not given),0
Cc1ccc(-c2noc(CNCCCN(C)C)n2)cc1,0
SMILES,RT RNaseH block
O=S(=O)(c1ccc2ccccc2c1)N1CCCCC1,0
COC(=O)c1c(C)oc2ccc(NS(=O)(=O)c3cc(OC)ccc3OC)cc12,0
Nc1c(C(=O)NC2CCCCC2)c2nc3ccccc3nc2n1/N=C/c1ccco1,0
Cc1ccc(-c2ccc(=O)n(CC(=O)N3CCN(c4cccc(C)c4)C(C)C3)n2)cc1 (stereo not given),0
COc1cccc(C2C3=C(CCCC3=O)Nc3nc4ccccc4n32)c1OC (stereo not given),0
Cc1ccc(-n2c(N)c(C(N)=O)sc2=S)c(C)c1,65.3
CCCCC(NC(C)=O)c1nc2ccccc2n1CCCC (stereo not given),0
Cc1c(NC(=O)c2ccc3c(c2)OCO3)cccc1-c1nc2ccccc2o1,0
Cc1ccc(-c2nnn(CC(=O)N(c3ccccc3)C(C(=O)NC3CCCC3)c3ccco3)n2)o1 (stereo not given),60.4
COC(=O)CSc1nc2c(c(-c3ccc(C)o3)c1C#N)CCCC2,0
